Test results from PubChem BioAssay (EPA / NIEHS).
Several values for one entry are separate records, joined by “and”; a condition that tells them apart may be missing. Identical values can stand only once. A structure can be active in one record and inactive in another. Activity calls are given as the source filed them. How the source made its calls: active means hit-call score of the fitted dose curve at least 0.9, where 1 is the maximum; inactive means score below 0.9.

What was measured:
[1] = BSK_3C_SRB: Viability Assessment in the BioMAP Diversity Plus: 3C Assay (AID 2283023); conditions: primary human endothelial cells (HUVEC);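 further: fitted both ways against DMSO so a hit may be signal rise or drop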
How it was run: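 Overt cytotoxicity is gauged in parallel confluent HUVEC cultures by SRB total-protein staining at the time of biomarker measurement, 24 h after dosing. Gain or loss of signal is fitted versus DMSO.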

[2] = read-out: Matrix Metallopeptidase 1 (MMP1), MMP1 (gene 4312); experiment: BSK_BE3C_MMP1: BioMAP Diversity Plus: BE3C Assay for Matrix Metallopeptidase 1 (MMP1) Biomarker Activity (AID 2283024); conditions: primary human bronchial epithelial cells; actives raise or lower the signal
How it was run: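 ELISA measurement of MMP-1 after 24 h compound exposure of primary human bronchial epithelial cells. Changes in either direction fitted relative to DMSO; parallel SRB staining checked overt cytotoxicity.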

[3] = BSK_3C_Vis: BioMAP Diversity Plus: 3C Assay for Morphology Visualization (AID 2283025); conditions: primary human endothelial cells (HUVEC);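 further: fitted both ways so gain or loss versus DMSO counts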;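 on AC50: light microscopy image of cell morphology used as background control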
How it was run: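 Light-microscopy visualization of HUVEC cultures at 24 h post-treatment, with DMSO as baseline for bidirectional fitting.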

[4] = read-out: Pselectin, SELP (gene 6403); experiment: BSK_4H_Pselectin: BioMAP Diversity Plus: 4H Assay for Pselectin Biomarker Activity (AID 2283026); conditions: primary human endothelial cells (HUVEC); actives raise or lower the signal
How it was run: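 ELISA of surface P-selectin on HUVEC, 24 h after dosing, with parallel SRB staining (0.1% after 10% TCA fixation, 560 nm) for overt cytotoxicity. Activity fitted in both directions relative to DMSO.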

[5] = BSK_4H_SRB: Viability Assessment in the BioMAP Diversity Plus: 4H Assay (AID 2283027); conditions: primary human endothelial cells (HUVEC);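 further: cells exposed to compound for 24 h before staining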;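 on AC50: curves fitted both ways versus DMSO so AC50 may be loss or gain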
How it was run: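 Cytotoxicity read-out in primary human endothelial cells: after 24 h compound exposure, cells were TCA-fixed (10%), stained with 0.1% SRB and absorbance taken at 560 nm. Values fitted in both directions relative to DMSO.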

[6] = BSK_BE3C_SRB: Viability Assessment in the BioMAP Diversity Plus: BE3C Assay (AID 2283028); conditions: primary human bronchial epithelial cells;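 on AC50: fitted both ways so AC50 may mark signal gain or loss versus DMSO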
How it was run: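 SRB total-protein staining (0.1%, after TCA fixation) of chemically dosed human bronchial epithelial primary cells at 24 h; DMSO serves as the negative control for bidirectional curve fitting.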

[7] = read-out: Thrombomodulin, THBD (gene 7056); experiment: BSK_3C_Thrombomodulin: BioMAP Diversity Plus: 3C Assay for Thrombomodulin Biomarker Activity (AID 2283029); conditions: primary human endothelial cells (HUVEC); actives raise or lower the signal
How it was run: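 ELISA measurement of thrombomodulin on HUVEC surface 24 h after chemical dosing; activity fitted in both directions relative to DMSO vehicle.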

[8] = read-out: Urokinase-type plasminogen activator receptor (uPAR), PLAUR (gene 5329); experiment: BSK_4H_uPAR: BioMAP Diversity Plus: 4H Assay for Urokinase-type plasminogen activator receptor (uPAR) Biomarker Activity (AID 2283030); conditions: primary human endothelial cells (HUVEC); actives raise or lower the signal
How it was run: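 Endpoint derived via bidirectional curve fitting against DMSO baseline; readout was ELISA detection of uPAR on umbilical vein endothelial cells at 24 h post-treatment, with SRB-stained parallel cultures assessing cytotoxicity.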

[9] = read-out: Vascular endothelial growth factor receptor 2 (Homo sapiens) (UniProt P35968); experiment: BSK_4H_VEGFRII: BioMAP Diversity Plus: 4H Assay for Vascular endothelial growth factor receptor 2 (VEGFR2) Biomarker Activity (AID 2283031); conditions: primary human endothelial cells (HUVEC); actives raise or lower the signal;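 on AC50: cell-surface VEGFR2 protein level quantified by ELISA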
How it was run: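 In this multiplexed HUVEC system, biomarker ELISA was performed after 24 h chemical exposure. Parallel SRB staining (TCA fixation, 560 nm) tracked cytotoxicity; DMSO served as baseline.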

[10] = read-out: Human Leukocyte Antigen - DR isotype (HLADR), HLA-DRA (gene 3122); experiment: BSK_BE3C_HLADR: BioMAP Diversity Plus: BE3C Assay for Human Leukocyte Antigen - DR isotype (HLADR) Biomarker Activity (AID 2283032); conditions: primary human bronchial epithelial cells; actives raise or lower the signal
How it was run: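 Cell-surface HLA-DR ELISA readout at 24 h after dosing in the BE3C primary human lung bronchial epithelial system; gain or loss of signal against DMSO, with parallel sulforhodamine B staining of total protein for overt cytotoxicity.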

Measured: AC50

CCc1ccc(CCOc2ccc(CC3SC(=O)NC3=O)cc2)nc1 (stereo not given)
inactive: all assays above

O=C(O)c1ccccc1C(c1ccc(O)cc1)c1ccc(O)cc1
active: [10] 31.6 µM
inactive: all other assays above

CC(C)CCCCCCOC(=O)CCCCC(=O)OCCCCCCC(C)C
inactive: all assays above

O=[N+]([O-])c1ccc(O)cc1
inactive: all assays above

OC1CCCCC1
inactive: all assays above

c1ccc2cc3c(ccc4ccccc43)cc2c1
active: [2] 1.42 µM | [3] 9.8 µM
inactive: all other assays above

NCC(F)(F)C(F)(F)C(F)(F)C(F)(F)C(F)(F)C(F)(F)C(F)(F)F
active: [9] 7.22 µM
inactive: [1] | [2] | [4] | [5] | [6] | [7] | [8] | [9] | [10]

Cc1oc(-c2ccccc2)nc1CCOc1ccc(C[C@H](Nc2ccccc2C(=O)c2ccccc2)C(=O)O)cc1
inactive: [2] | [7] | [9]
active: [1] 14.9 µM | [3] 37.5 µM | [4] 32.9 µM | [5] 15.1 µM | [6] 5.13 µM | [8] 15.6 µM | [10] 3.01 µM

Nc1cccc2c(N)cccc12
inactive: all assays above

ClC1=C(Cl)C(Cl)(Cl)C(Cl)=C1Cl
active: [1] 5.75 µM | [2] 10.7 µM | [3] 7.95 µM | [4] 5.42 µM | [5] 6.82 µM | [6] 6.99 µM | [7] 10.3 µM | [8] 5.91 µM | [10] 6.39 µM
inactive: [9]

CC[C@H](c1ccc(O)cc1)[C@@H](CC)c1ccc(O)cc1
active: [1] 27.9 µM | [2] 38 µM | [3] 22.3 µM | [4] 20.3 µM | [5] 30.6 µM | [6] 35.8 µM | [7] 31 µM | [8] 26 µM | [10] 19.1 µM
inactive: [9]

CCCCCCCC(=O)O
inactive: all assays above

CCCCC(CC)COC(=O)CCCCC(=O)OCC(CC)CCCC (stereo not given)
inactive: all assays above

CN1CCN(c2ccccc2/C=C2\SCCN(c3ccc(Cl)c(Cl)c3)C2=O)CC1
active: [1] 16.3 µM | [2] 32 µM | [3] 13.9 µM | [4] 6.28 µM | [5] 15 µM | [6] 33.3 µM | [8] 5.49 µM | [10] 25.7 µM
inactive: [7] | [9]

C#C[C@]1(O)CC[C@H]2[C@@H]3CCC4=CC(=O)CC[C@@H]4[C@H]3CC[C@@]21C
active: [1] 5.17 µM | [5] 17.1 µM | [8] 11 µM | [9] 20 µM
inactive: all other assays above

CC(O)CO (stereo not given)
inactive: all assays above

CCCCCCCCOC(=O)CCCCCCCCC(=O)OCCCCCCCC
inactive: all assays above

COCC(C)OCC(C)O (stereo not given)
active: [3] 39 µM
inactive: all other assays above

CCCCCCCCCCCCCC[N+](C)(C)C
inactive: [8] | [9]
active: [1] 1.38 µM | [2] 5.8 µM | [3] 3.02 µM | [4] 1.95 µM | [5] 5.31 µM | [6] 5.28 µM | [10] 3.18 µM

CC#C[C@]1(O)CC[C@H]2[C@@H]3CCC4=CC(=O)CCC4=C3[C@@H](c3ccc(N(C)C)cc3)C[C@@]21C
active: [1] 30.5 µM | [2] 0.623 µM | [4] 29.9 µM | [5] 29.1 µM | [8] 3.97 µM
inactive: all other assays above

Cc1cc(CCN2CCN(c3nsc4ccccc34)CC2)cc2c1NC(=O)CC2(C)C
inactive: [9]
active: [1] 26.5 µM | [2] 31.2 µM | [3] 16.3 µM | [4] 16.5 µM | [5] 20 µM | [6] 32.4 µM | [7] 4.31 µM | [8] 4.39 µM | [10] 28.9 µM

CCCCC(CC)COC(=O)CCCCC(=O)OCc1ccccc1 (stereo not given)
inactive: all assays above

O=C(O)Cc1cc(I)c(Oc2cc(I)c(O)c(I)c2)c(I)c1
active: [4] 20.2 µM | [6] 8.8 µM | [8] 19.9 µM | [10] 5.22 µM
inactive: all other assays above

Oc1cc2ccccc2c2ccccc12
active: [1] 15.4 µM | [2] 27.9 µM | [3] 13.3 µM | [4] 9.99 µM | [5] 16.6 µM | [6] 28.8 µM | [7] 9.55 µM | [8] 13.2 µM | [9] 30.1 µM | [10] 13.8 µM

O=C(OCCOCCOC(=O)c1ccccc1)c1ccccc1
inactive: all assays above

FC(F)(I)C(F)(F)C(F)(F)C(F)(F)C(F)(F)C(F)(F)I
active: [4] 14.6 µM [middle of 5 runs] | [6] 23.6 µM [middle of 5 runs] | [7] 30 µM [middle of 4 runs] | [9] 55.1 µM and 7.3 µM
inactive: [7] | [9]

CCCCCCCCCCCCc1ccccc1S(=O)(=O)O
active: [2] 28.8 µM | [3] 39 µM | [6] 7.1 µM | [10] 8.12 µM
inactive: all other assays above

c1ccc2c(c1)ccc1ccccc12
inactive: all assays above

CCCCCCCCCCCCN1CCCC1=O
inactive: [7] | [9]
active: [1] 33.6 µM | [2] 31.7 µM | [3] 37.3 µM | [4] 30 µM | [5] 33.4 µM | [6] 32.8 µM | [8] 34.9 µM | [10] 26.2 µM

CCN(CC)CCNc1ccc(CNC=O)c2sc3ccc(OC)cc3c(=O)c12
inactive: [6] | [7]
active: [1] 17.7 µM | [2] 20 µM | [3] 14.4 µM | [4] 14.3 µM | [5] 25.4 µM | [8] 9.57 µM | [9] 20 µM | [10] 11 µM

c1ccc2c(c1)Cc1ccccc1-2
inactive: all assays above

N#C[C@@H]1CC(F)(F)CN1C(=O)CNC1CC2CCC(C1)N2c1ncccn1 (stereo not given in full)
active: [1] 8.06 µM | [3] 5.57 µM
inactive: all other assays above

CCCOc1sc(C(=O)N2CCC(c3cc(CN)ccc3F)CC2)c(C)c1Br
active: [1] 5 µM | [2] 11.1 µM | [3] 8.81 µM | [4] 6.2 µM | [5] 5.82 µM | [6] 4.93 µM | [7] 4.5 µM | [8] 6.64 µM | [9] 4.78 µM | [10] 7.9 µM
